Measured values from PubChem BioAssay (NCI).
About 83,000 compounds went through this panel and 20% of them were active in at least one assay; those are over-represented in the sample as a whole.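 Growth was measured after 48 h exposure to one concentration of compound in 96-well plates. Values under 10 count as active.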 The source made the active and inactive calls.

These compounds were tested on HL-60(TB) leukemia (assay: NCI-60 one-dose screen, 48 h (100 = growth as untreated, 0 = no growth, -100 = all killed)). Details: 10 µM unless noted.

Row | Structure (SMILES) | growth
1 | OC1CCCN(Cc2ccccc2)C1 (stereo not given) | 114% (inactive)
2 | Nc1cc(N)c(N)cc1N | 29.1% (inactive)
3 | COc1cc(CN)ccc1O | 73.9% (inactive)
4 | COc1ccc(S(=O)(=O)Oc2ccc(-c3sc4cc(OS(=O)(=O)c5ccc(OC)cc5)ccc4c3C(=O)c3ccc(OCCN4CCCCC4)cc3)cc2)cc1 | 91.1% (inactive)
5 | COc1cccc(C2C3=C(COC3=O)N(CCO)c3cc4c(cc32)CCC4)c1 (stereo not given) | -0.364% (active)
6 | O=S1(=O)CCC(N(/N=C/c2ccco2)c2ccccc2)C1 (stereo not given) | 100% (inactive)
7 | Cc1ccc(OCCn2c(C)nn(-c3ccc(Cl)cc3)c2=O)cc1 | 114% (inactive)
8 | COc1ccc(-c2nc(N/N=C/c3ccco3)nc(N3CCOCC3)c2C#N)cc1 | 94.8% (inactive)
9 | COC(=O)/C=C1/SC(=Nc2ccc([N+](=O)[O-])cc2)N(CCc2c[nH]c3ccccc23)C1=O | 69.8% (inactive)
10 | Cc1ccc(Sc2sc(-c3ccccc3)nc2[P+](c2ccccc2)(c2ccccc2)c2ccccc2)cc1 | -40.5% (active)
11 | COc1ccc(N)c(N)c1 | 84.9% (inactive)
12 | COc1ccc(-c2cn3ccnc3c(-c3ccc4ncn(C5CCCCC5)c4c3)n2)cc1 | 1.36% (active)
13 | CCC(c1ccc(O)cc1)C(CC)c1ccc(O)c(F)c1 (stereo not given) | 56.1% (inactive)
14 | COc1ccc(/C=C/c2c(C(=O)/C=C/c3ccc(Cl)cc3)c(C)nc3ccccc23)cc1 | 10% (inactive)
15 | CCOC(=O)C1CN(Cc2ccccc2)C(=O)C1=O (stereo not given) | 7.35% (active)
16 | c1ccc(COc2ccc(Nc3ncnc4c3cnn4-c3ccccc3)cc2)cc1 | 99.8% (inactive)
17 | CC(OC(=O)Nc1cccc(Cl)c1)C(=O)O (stereo not given) | 90.2% (inactive)
18 | C=C(C)[C@H]1CC/C(C)=C/CC[C@]2(C)O[C@H]2CC/C(COC(=O)[C@@H](OC(C)=O)[C@H](NC(=O)c2ccccc2)c2ccccc2)=C\[C@@H]1O | 91% (inactive)
19 | C=C1C(=O)O[C@H]2[C@H]1CC/C(COC(=O)NCc1[nH]nc3ccccc13)=C\CC[C@@]1(C)O[C@@H]21 | -51% (active)
20 | CCOC(=O)c1c(C)nn(CC(O)c2ccccc2)c1NC(=O)Nc1cccc(F)c1 (stereo not given) | 107% (inactive)

Row | Structure (SMILES) | growth
21 | CCCn1nc(-c2ccccc2)c2c(-c3ccccc3)onc2c1=O | 69.6% (inactive)
22 | Nc1c(C(=O)Nc2ccccc2F)sc2nc3c(cc12)CCCC3 | 15.5% (inactive)
23 | COc1ccc(C(=O)/C=C/c2ccccn2)c(O)c1 | 23.4% (inactive)
24 | CC(C)c1ccc(C(=O)Nc2nc3ccc(O)cc3s2)cc1 | 14.4% (inactive)
25 | CCN(CC)CC(O)CNc1ccc(NCC2CO2)c2c1C(=O)c1ccccc1C2=O (stereo not given) | -25.2% (active)
26 | CNC(=O)c1cc(Oc2ccc3nc(NC(=O)Nc4ccc(N5CCC(N(C)C)CC5)cc4)sc3c2)ccn1 | 77.1% (inactive)
27 | O=C(O)c1ccc(-c2nn(-c3ccc(C(F)(F)F)cc3)cc2CNc2ccc(Oc3ccccc3)cc2)cc1 | 35.5% (inactive)
28 | O=C(Nc1cccc(-n2ccc3c(NC(=O)c4ccccc4)nccc32)c1)c1cc(N2CCOCC2)cc(C(F)(F)F)c1 | -13.1% (active)
29 | Clc1cc(Cl)c2nc(-c3ccc(-c4ccc(/C=N/NC5=NCCN5)cc4)s3)cn2c1 | 98.4% (inactive)
30 | COc1nc(=O)n(C2C=CC(=O)O2)cc1F (stereo not given) | 1.27% (active)
31 | COc1ccc(-c2nnc(SCC(=O)Nc3ccc(C(=O)/C=C/c4ccc(OC)c(OC)c4)cc3)o2)cc1 | 74.7% (inactive)
32 | O=C1c2ccccc2C(=O)c2c1ccc1[nH]c(-c3cccs3)nc21 | 93.6% (inactive)
33 | CC(C)CCSc1nc(-c2ccc(F)cc2)c(C#N)c(N2CCCCC2)n1 | 73.1% (inactive)
34 | O=C(NOC(=O)c1ccccc1)c1ccccc1 | 87.1% (inactive)
35 | CN(C)c1ccc(/C=C\C2=[N+](C)c3ccccc3C2(C)C)cc1 | 22.9% (inactive)
36 | CCOC(=O)c1cnc2ccc(OC)cc2c1Nc1cccc(S(=O)(=O)NC)c1 | 109% (inactive)
37 | C=C1c2nc3ccccc3n2C=C(c2ccc(Cl)cc2)N1Cc1ccccc1 | 60.1% (inactive)
38 | CCOC(=O)c1cnn2c(-c3ccc(Cl)cc3)nc(NCc3ccccc3)nc12 | 82.7% (inactive)
39 | C#CCOc1cccc(Nc2ncnc3cc(NC(=O)CCl)ccc23)c1 | -62.2% (active)
40 | CNC(=O)c1cc(Oc2ccc(NC(=O)Nc3ccc(Cl)c(SC)c3)c(F)c2)ccn1 | 45.5% (inactive)
